Bioassay records: PubChem, several laboratories
A selection: hits, their analogues and other compounds. The true share with any hit is near 2.9%.
ERa coact inh: ER-alpha (human) coactivator binding inhibition; TR-FRET ER-alpha LBD / SRC-1 peptide, estradiol-bound; inhibition, % at 25.6 µM; 86,000 compounds, 1.7% hits; AID 629; in the data active = inhibition above about 50%;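 note: 0% = receptor plus peptide control and 100% = peptide only without receptor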
Target sequence (P03372 whole entry, looked up, the tested form may be a part): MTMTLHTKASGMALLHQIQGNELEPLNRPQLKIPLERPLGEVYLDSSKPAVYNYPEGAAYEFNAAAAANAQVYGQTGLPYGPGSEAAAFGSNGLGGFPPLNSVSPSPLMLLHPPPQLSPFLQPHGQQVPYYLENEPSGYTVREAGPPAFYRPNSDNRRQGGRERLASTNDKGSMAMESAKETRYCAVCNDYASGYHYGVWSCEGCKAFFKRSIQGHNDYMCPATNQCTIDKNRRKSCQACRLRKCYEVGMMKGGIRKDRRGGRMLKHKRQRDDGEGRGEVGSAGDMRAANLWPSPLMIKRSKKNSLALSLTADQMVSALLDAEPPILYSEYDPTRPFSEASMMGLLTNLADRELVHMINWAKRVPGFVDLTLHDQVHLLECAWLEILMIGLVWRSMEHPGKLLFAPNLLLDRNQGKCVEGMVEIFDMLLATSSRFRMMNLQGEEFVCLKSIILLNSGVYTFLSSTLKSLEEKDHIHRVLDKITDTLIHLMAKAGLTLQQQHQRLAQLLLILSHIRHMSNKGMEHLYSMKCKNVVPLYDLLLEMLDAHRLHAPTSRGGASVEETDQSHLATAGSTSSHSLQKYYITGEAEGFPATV
E-sel TNF inh: blocks E-selectin expression induced by TNF alpha; inhibition, % at 2 µM; HUVEC TNFa-induced E-selectin immunofluorescence, high content; 120,000 compounds, 0.71% hits;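 active = inhibition above the batch mean plus 3 SD, and confirmed as a hit on visual image review, cut at about 43% in these data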;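 note: 0% = TNF-stimulated DMSO wells and 100% = unstimulated control wells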
Candida biofilm: kills Candida albicans biofilms. C. albicans biofilm + clotrimazole, Alamar Blue. inhibition, % at 6 µM. 85,000 compounds, 0.14% hits. AID 834;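 active = inhibition above 20%; inactive = inhibition below 20%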;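 note: preformed 24 hr biofilms exposed to compound for 48 hr; 0% = biofilm without compound and 100% = blank killed by clotrimazole plus chlorhexidine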
ERb SRC1 inh: blocks coactivator binding to human estrogen receptor beta. inhibition, % at 25.6 µM. AID 633. TR-FRET ER-beta LBD / SRC1-Cy5 peptide binding; receptor agonist-loaded with 1 µM estradiol. 86,000 compounds, 1.3% hits;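 active = compounds whose percent inhibition of the receptor-coactivator binding signal exceeds about 50% in the single-dose screen, limit read from the data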;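 note: 0% = receptor plus peptide wells without compound and 100% = peptide-only wells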
F-actin modifier: alters cytoskeleton assembly in HUVEC cells; HUVEC TNFa F-actin phalloidin imaging, high content; 91,000 compounds, 0.18% hits; inhibition, % at 2 µM;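 active = inhibition above the batch mean plus 3 SD and confirmed as a hit by visual image inspection, cut at about 30% in these data, passing the limit was not always enough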
ERa SRC1 pot: ER-alpha (human) coactivator binding potentiation; TR-FRET ERalpha-LBD/SRC-Cy5 coactivator binding, 2 h; 100 = basal binding, no effect; 86,000 compounds, 1.3% hits; coactivator binding (% of control), % at 25.6 µM; in the data active = activity above about 200%;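 note: binding measured in presence of low estradiol as agonist stimulus; 0% = peptide alone without receptor and 100% = receptor with peptide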
* marks the source's active call; other numbers are inactive results; . = not tested or not shown; [ ] = another dose, or the depositor's remark.

SMILES	ERa coact inh	E-sel TNF inh	Candida biofilm	ERb SRC1 inh	F-actin modifier	ERa SRC1 pot
CCCn1c(SCC(=O)Nc2ccccc2Oc2ccccc2)n[nH]c1=O	-7.2	7.0	0.7	-4.5	-8.9	104.5
O=C(CCCCCn1c(SCc2ccncc2)nc2ccccc2c1=O)NCc1ccco1	57.4*[fluorescence artefact?]	3.3	5.5	44.1	-0.4	108.2
CCOC(=O)N1CCc2c(sc3c2C(=O)NC(c2ccc(-c4ccc(Cl)cc4)o2)N3)C1 (stereo not given)	78.7*	.	3.8	55.6*[fluorescence artefact?]	.	16.4
Cc1[nH]nc2c1C(c1ccsc1)C1=C(CC(C)(C)CC1=O)N2 (stereo not given)	.	-14.1	.	.	.	.
CC(=O)c1ccc(Nc2ncnc3c2oc2ccccc23)cc1	45.0	12.9	-3.4	46.2	-0.3	346.2*[fluorescence artefact?]
N#CCCS(=O)(=O)c1nnnn1-c1ccccc1	60.9*	42.8	0.3	58.1*	0.2	78.1
CC(=O)Nc1cccc(C(=O)Nc2ccccc2C(=O)O)c1	-3.2	-8.1	9.7	-5.8	-12.6	116.4
CCOC(=O)Cn1c(-c2nonc2NC(=O)c2ccccc2F)nc2ccccc21	25.2	-4.9	-1.7	29.5	-0.9	322.4*
CCN(CC)P(=O)(Nc1ccc(C)cc1Br)c1ccc(N(C)C)cc1NC(=O)c1ccco1 (stereo not given)	.	17.1	.	.	.	.
CCOC(=O)c1cc(-c2ccc(/C=N\n3cnnc3)o2)ccc1Cl	-2.0	-29.3	8.1	-8.8	16.7	98.2
CCN1CCC(C(N)=O)CC1	2.8	13.9	6.1	51.0*	-3.2	105.0
O=C(Nc1nc2ccc(SC(F)F)cc2s1)c1ccc(NS(=O)(=O)c2ccc(F)c(F)c2)cc1	.	4.4	.	.	.	.
COc1ccc(-n2cnnc2SCC(=O)c2cc(C)n(Cc3cccs3)c2C)cc1	20.7	6.6	0.5	25.3	7.0	248.1*[fluorescence artefact?]
Cc1ccccc1CSc1ccc2nnc(-c3ccccn3)n2n1	.	-11.0	.	.	.	.
COc1cc2cc(C(c3nnnn3C(C)(C)C)N3CCc4ccccc43)c(=O)[nH]c2cc1OC (stereo not given)	-7.1	.	7.5	0.0	16.4	98.3
O=C(CN1C(=O)c2ccccc2C1=O)Nc1ccc(-c2nc3ccccc3o2)cc1	-1.9	-30.8	0.1	-2.4	3.5	213.4*
N/C(Cc1cccc2ccccc12)=N\OC(=O)c1ccc2c(c1)OCO2	.	83.5*	.	.	.	.
S=C1NCCOCCOCCOCCOCCNC(=S)NCCOCCOCCOCCOCCN1	-10.2	-14.9	4.5	-6.0	-12.9	102.0
O=C(Nc1ccc([N+](=O)[O-])cc1)Nc1ccc(OC(F)F)c(Cl)c1	.	-2.8	.	.	.	.
CCCC1(C(=O)O)NC(c2ccccc2O)C2C(=O)N(Cc3ccccc3)C(=O)C21 (stereo not given)	5.6	.	9.6	-2.9	-22.9	114.5
COc1ccc(-c2nnc(SCC(=O)c3cc(C)n(Cc4cccs4)c3C)o2)cc1	52.4*[fluorescence artefact?]	7.5	3.9	37.6	-8.6	302.8*
Nc1ncnc(Nc2ccccc2C(F)(F)F)n1	-1.2	6.3	5.9	-7.4	8.3	666.0*[fluorescence artefact?]
Cc1cc(C(=O)CSc2nnc(-c3ccc(OC(F)F)cc3)o2)c(C)n1Cc1cccs1	54.5*[fluorescence artefact?]	-22.9	-0.9	44.3	-31.2	149.9
CCCCNS(=O)(=O)c1ccc2nc(SCC(=O)c3ccc(C#N)cc3)[nH]c2c1	6.8	-10.9	-2.1	6.5	.	279.3*
COCCSc1ccccc1C(=O)N1CCOCC1	-0.1	3.9	6.2	-1.0	-13.4	98.6
SMILES	ERa coact inh	E-sel TNF inh	Candida biofilm	ERb SRC1 inh	F-actin modifier	ERa SRC1 pot
CCCCOC(=O)c1cc(-c2ccc(/C=N/n3cnnc3)o2)ccc1Cl	56.4*	-16.8	5.7	41.9	-1.6	131.7
CCCCNC(=O)CSc1nc2ccsc2c(=O)n1CCCC(=O)NCCc1ccc(S(N)(=O)=O)cc1	.	-6.6	.	.	.	.
Cc1ccc(-c2nc3cccnc3o2)cc1NC(=O)COc1ccc(Cl)cc1C	42.3	-0.1	2.9	32.0	35.1	210.3*[fluorescence artefact?]
COc1ccc(Cl)cc1NC(=S)NCc1ccco1	-1.4	100.0*	8.0	-5.0	7.3	103.5
O=C(Nc1ccncc1)c1cn(-c2ccccc2)nc1-c1cccs1	18.0	-1.6	5.3	1.4	.	228.8*[fluorescence artefact?]
CC(C)(C)OC(=O)N1CCC(C(N)=O)CC1	5.9	5.8	-2.5	-7.3	.	109.5
CCCCC(=O)NC(=S)Nc1nnn(CCC)n1	.	9.8	.	.	.	.
CCCCn1c(SCC(N)=O)nc2c(sc3ccccc32)c1=O	53.0*[fluorescence artefact?]	5.6	2.2	23.8	3.9	263.4*
